Shown are actives, neighbours in structure and some others; about 3.9% of the full set was active somewhere.
HSF-1 act: increases HSF-1 driven luciferase reporter signal. NIH3T3-HGL HSF-1 luciferase reporter, MG132, 8 h; 100% = twice DMSO control signal. activation, % at 9 µM. 1.7% of 300,000 active. AID 504408;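 active = mean replicate activation of at least 50% with a set share of replicates each reaching 50%; inconclusive = only one of those two conditions met; inactive = mean below 50% and too few replicates reaching it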;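 also: 0% = median of the neutral control wells and 100% = twice that signal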
HSF1 inh: HSF1 inhibition; activity change, negative = inhibition, % at 7.5 µM (by protocol); NIH3T3-HGL HSE-luciferase, MG132-induced, luminescence 8 h; stronger effect = lower value; 0.77% of 300,000 active;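 active = more than half of replicate wells show activity change below -50%, luminescence cut by over half; inconclusive = some wells, but at most half, below -50%; inactive = no replicate well below -50%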;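 also: luciferase reports HSF-1 transcriptional activity via heat shock element; 0% = median of DMSO wells and -100% = zero luminescence signal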
Wnt act: activates Wnt/beta-catenin signaling in a reporter cell assay. AID 743398. activator, plate reader. activation, % at 9.35 µM. 1.2% of 300,000 active; in the data active = activation above about 30%, passing the limit was not always enough; inconclusive = no clear call, values can overlap the other calls;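 also: 0% = neutral control wells and 100% = positive control wells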
MITF act: activators of MITF-driven TRPM1 promoter activity in SK-MEL-5 cells. SK-MEL-5 TRPM1-promoter luciferase, 24 h; % of positive control, neutral wells = 0. activation, % at 12.5 µM. 0.75% of 300,000 active. AID 588334;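 active = mean activation of at least 80% with every replicate also reaching 80%; inconclusive = mean reaches 80% but some replicate falls short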;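 also: 0% = neutral control wells and 100% = parthenolide positive control wells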
esBAF inh: inhibitors of esBAF chromatin remodeling in mouse ES cells | Bmi1-luciferase knock-in reporter, 24 h; 100% = twice the neutral-well signal | reporter increase, % at 12.5 µM | AID 602393 | 2% of 350,000 active; in the data active = activation above about 40%; inconclusive = no clear call, values can overlap the other calls;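 also: 0% = median of the plate's neutral control wells and 100% = double that signal; a rise in the Bmi1 reporter signal indicates esBAF inhibition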
The depositor's hits bear a star; ? = inconclusive; . = no result shown.

SMILES | HSF-1 act | HSF1 inh | Wnt act | MITF act | esBAF inh
C[C@H]1CN([C@@H](C)CO)C(=O)Cc2cc(NS(=O)(=O)c3cccs3)ccc2O[C@H]1CN(C)Cc1ccccc1 | . | . | . | . | -7.5
COc1ccc(C(=O)Nc2ccc([N+](=O)[O-])cn2)cc1OC | 4.8 | -8.9 | 0.3 | 19.5 | .
CC(=O)Nc1ncc(N=Nc2cccc(C(F)(F)F)c2)s1 | 32.6 | 18.7 | 4.6 | 30.0 | 26.5
Cc1ccc(NC(=O)c2cc(F)c(F)cc2Cl)nc1 | -16.1 | 2.7 | 16.0 | ? | 44.2*
COc1cc(OC)c(-c2nc3ccccc3s2)cc1OC | -10.5 | -2.3 | 19.8 | -0.4 | .
CC(C)(C)c1ccc(SCCc2ccccn2)cc1 | ? | 26.5 | 60.6* | 102.4* | .
Cc1cc2oc(C(=O)Nc3nonc3C)c(C)c2cc1Cl | 7.4 | 8.6 | 26.3 | 54.1 | 43.8*
C[C@H]1CN([C@@H](C)CO)C(=O)Cc2cc(NC(=O)CCN3CCOCC3)ccc2O[C@H]1CN(C)Cc1ccc(Oc2ccccc2)cc1 | . | . | . | . | -2.0
CCOC(=O)C1=C(CN2CCN(C(=O)c3ccco3)CC2)NC(=O)NC1c1ccccc1 (stereo unspecified) | 11.2 | -2.1 | . | -10.4 | -1.6
Cc1cc2nc(-c3ccc(SCC(=O)N4CCc5ccccc54)nc3)[nH]c2cc1C | 34.2 | 21.5 | -4.9 | 20.9 | 75.4*
O=C(Nc1ccccc1F)NC1CC1 | 3.4 | -2.2 | . | 15.2 | ?
CCC(C)[C@H](N)c1cn([C@@H](Cc2cc3ccccc3[nH]2)C(=O)N2CCNCC2)nn1 (stereo partly specified) | -5.1 | -6.8 | 44.9* | -3.1 | -2.8
CCOc1cc(/C=C2/SC(=S)N(CC3CCCO3)C2=O)ccc1O (stereo unspecified) | 72.7* | 28.2 | -1.3 | 20.3 | .
Cc1cccc(C)c1NC(=O)N1C(C(=O)O)CSC1C(=O)O (stereo unspecified) | -90.0 | -87.7* | 0.0 | -6.7 | 3.7
CC(=O)Nc1cccc(-c2nc3ccccc3[nH]2)c1 | 25.5 | 6.4 | -0.4 | 1.8 | 14.6
CCn1c(O)c(C=NC2CCCC2)sc1=S | 11.2 | -0.8 | 18.5 | 35.6 | 44.6*
O=C(NC1CCCC1)c1cccc2c1C(=O)c1ccc(N3CCCCC3)cc1S2(=O)=O | . | . | 4.2 | . | 50.2*
Cn1c(CO)cnc1SCC(=O)c1ccc(Cl)cc1 | 80.4* | 48.3 | -0.8 | 0.9 | .
O=C(C[C@@H]1CC[C@H](NC(=O)c2cccnc2)[C@@H](CO)O1)NCc1ccc(Cl)c(Cl)c1 | . | . | . | . | -1.8
CCCC(=O)Nc1ccc2c(c1)OC[C@H](C)N(C(=O)c1cccnc1)C[C@H](C)[C@@H](OC)CN(C)C2=O | . | . | . | . | 3.4
S=c1[nH]nc(-c2ccco2)n1/N=C/C(Cl)=C/c1ccccc1 | 181.9* | 142.4 | -2.7 | . | .
Cc1ccn2cc(-c3cccc(S(=O)(=O)N4CCCC4)c3)nc2c1 | 6.0 | 0.0 | 2.3 | 6.8 | 46.8*
C[C@@H]1CN([C@@H](C)CO)C(=O)c2cc(NC(=O)C3CCCCC3)ccc2O[C@@H]1CN(C)C(=O)Nc1ccccc1 | . | . | . | . | -5.8
Cc1cc(C(=O)Nc2cccc3c2O[C@H](CN(C)S(C)(=O)=O)[C@H](C)CN([C@@H](C)CO)C3=O)n(C)n1 | . | . | . | . | -3.3
O=[N+]([O-])c1ccc(C(O)CSC(=S)N2CCCCC2)cc1 (stereo unspecified) | 70.5* | 33.7 | 19.0 | 46.1 | 45.1*
SMILES | HSF-1 act | HSF1 inh | Wnt act | MITF act | esBAF inh
Cc1ccc(S(=O)(=O)N(C)C[C@H]2OCCCC[C@H](C)Oc3ccc(NC(=O)Nc4cccc5ccccc45)cc3C(=O)N([C@@H](C)CO)C[C@@H]2C)cc1 | . | . | . | . | -4.3
Cc1ccc(C(=O)Nc2ccc3ccccc3n2)cc1 | 58.3* | 26.4 | 35.7* | 41.2 | 6.2
O=C(/C=C/c1ccc2c(c1)OCO2)c1ccc[nH]1 | 62.3* | 25.5 | 42.4* | 53.2 | .
O=C(CSc1nc2ncccc2[nH]1)c1cccc([N+](=O)[O-])c1 | 65.9* | 27.8 | 1.0 | 11.7 | .
Clc1ccccc1OCc1nc(-c2ccccn2)no1 | 59.8* | 28.1 | 39.0* | 24.1 | 0.5
Cn1c(=O)c2c(nc(SCCCC#N)n2Cc2c(F)cccc2Cl)n(C)c1=O | 10.5 | 5.5 | -2.3 | 4.2 | 4.0
CO[C@@H]1CN(C)C(=O)c2cc(NC(=O)C3CC3)ccc2OC[C@H](C)N(C(=O)CN(C)C)C[C@@H]1C | . | . | . | . | -5.3
COCCCNc1nc2nonc2nc1N1CCN(C2CCCC2)CC1 | 1.1 | 7.1 | 0.2 | 1.6 | -2.5
Brc1ccc(OCCOCCOc2cccc3cccnc23)cc1 | 19.5 | 9.5 | . | 2.8 | 6.8

Screening results from PubChem.
